Experiment [1] in a line: qHTS assay to identify small molecule antagonists of the estrogen related receptor (ERR) signaling pathway from Tox21 library - cell viability counter screen (AID 1224834). Note: nearly all actives have a fitted effect of over 30% in size. The method in brief:
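Fluorescence from CellTiter-Fluor gives the viability read-out, taken 30 min after reagent addition. Before that, ERR cells seeded 6 h earlier were incubated with compounds for 17.5 h at 37 C.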
For orientation: Quantitative high-throughput screening tests each substance at several concentrations.

Experiment [2] deals with Luciferin 4-monooxygenase (Photinus pyralis) (UniProt P08659). Briefly: qHTS assay to identify small molecule inhibitors of firefly luciferase (AID 1224835). Note: nearly all actives have a fitted effect of over 25% in size. The method in brief:
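Quantitative HTS format; KM concentrations of both substrates. Purified P. pyralis FLuc activity quantified from luminescence images.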

Experiment [3] can be described thus: qHTS assay to identify small molecule antagonists of the constitutive androstane receptor (CAR) signaling pathway - cell viability counter screen (AID 1224837). Note: nearly all actives have a fitted effect of over 45% in size. Put shortly:
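HepG2-CYP2B6-hCAR cells, 2500/well, 4 hr pre-incubation; compound titration, 15 conc.; CITCO 50 nM final; 23 hr, 37 C/5% CO2; CellTiter-Fluor, fluorescence intensity.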

Experiment [4] has as its target Nuclear receptor subfamily 1 group I member 3 (Homo sapiens) (UniProt Q14994). Briefly: qHTS assay to identify small molecule antagonists of the constitutive androstane receptor (CAR) signaling pathway (AID 1224838).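 Note: HepG2 cells stably expressing hCAR with CYP2B6 luciferase reporter stimulated by CITCO; nearly all actives have a fitted effect of over 40% in size.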 The method in brief:
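HepG2-CYP2B6-hCAR cells; 4 h pre-incubation; cpd (15 conc) + CITCO 50 nM final; 24 h, 37 C/5% CO2; ONE-Glo, luminescence.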

Experiment [5] is described as follows: qHTS assay to identify small molecule antagonists of the estrogen related receptor signaling pathway with the pleiotropic PPARgamma coactivator (PGC) from Tox21 10K library - cell viability counter screen (AID 1224840; active = well fitted cell-killing curve with a large enough effect in the repeat runs, not every such curve was filed as active; note: nearly all actives have a fitted effect of over 40% in size). Put shortly:
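PGC/ERR cells, 2,000/well; 6 h pre-incubation 37 C/5% CO2; cpd in DMSO via pin tool; 17.5 h 37 C; CellTiter-Fluor, 30 min; fluorescence.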

Experiment [6] can be described thus: qHTS assay to identify small molecule antagonists of the estrogen related receptor signaling pathway with the pleiotropic PPARgamma coactivator (PGC) from Tox21 10K library (AID 1224841; call rule not given here; note: actives are mostly falling curves and most rising ones were filed inactive; nearly all actives have a fitted effect of over 50% in size). The method in brief: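 PGC/ERR cell line, 2,000 cells/well; 6 h pre-incubation 37 C/5% CO2; compounds (DMSO) pinned in; 18 h, 37 C; One-Glo, 30 min RT; luminescence.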
Experiment [7] can be described thus: qHTS assay to identify small molecule agonists of the estrogen related receptor signaling pathway with the pleiotropic PPARgamma coactivator (PGC) from Tox21 10K library (AID 1224842). Note: nearly all actives have a fitted effect of over 15% in size. Put shortly: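 PGC/ERR reporter cells (NTP line) were seeded 2,000 per well, rested 6 h at 37 C/5% CO2, then pin-dosed with compounds in DMSO for 18 h at 37 C; luciferase read by One-Glo luminescence after 30 min at room temperature.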

Experiment [8] in a line: qHTS assay to identify small molecule agonists of the hypoxia (HIF-1) signaling pathway - cell viability counter screen (AID 1224844; calls by dose curve; note: nearly all actives have a fitted effect of over 50% in size). The method in brief:
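ME-180 HRE-bla cells, 2,000/well, 0.5% dialyzed FBS; 5 hr settle, 17 hr compound at 37C/5% CO2; CCF4-AM reporter read first, then CellTiter-Glo luminescence after 30 min RT.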

Experiment [9] can be described thus: qHTS assay to identify small molecule agonists of the hypoxia (HIF-1) signaling pathway (AID 1224846; active = well fitted activation curve with a large enough effect in the signal ratio in the repeat runs, not every such curve was filed as active; the % refers to the signal ratio). The method in brief:
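Cell line: CellSensor HRE-bla ME-180; 2,000 cells/well; 0.5% dialyzed FBS; 5 h preincubation; DMSO compound pin transfer; 17 h, 37C, 5% CO2; CCF4-AM added; bla FRET signal scored for activation.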

Experiment [10] is described as follows: qHTS assay to identify small molecule agonists of H2AX - cell viability counter screen (AID 1224847; calls by dose curve; note: top concentration of the series differs between compounds; nearly all actives have a fitted effect of over 30% in size). The method in brief: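 Counter-screen for viability: CellTiter-Glo ATP luminescence read after 3 h compound treatment (15-point titration, 0.76% DMSO final) of CHO-K1 cells at 37C, with 30 min room-temperature reagent incubation.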
A short description of experiment [11]: qHTS assay to identify small molecule agonists of the estrogen related receptor (ERR) signaling pathway from Tox21 library (AID 1224849; calls by dose curve; note: nearly all actives have a fitted effect of over 15% in size). The conditions noted are these: ERR reporter cell line, ONE-Glo luciferase, 18 h; at 92.4 µM (top of the series) unless noted. The method in brief:
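ERR cells, 6 h pre-incubation 37 C/5% CO2; cpd in DMSO pinned; 18 h 37 C; ONE-Glo added, 30 min RT; luminescence read. Agonist mode, qHTS.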

Experiment [12] is described as follows: qHTS assay to identify small molecule agonists of the constitutive androstane receptor (CAR) signaling pathway - cell viability counter screen (AID 1224836). Note: nearly all actives have a fitted effect of over 45% in size. The method in brief: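 Cell viability multiplexed with the CAR agonist screen: CellTiter-Fluor fluorescence after 23 hr at 37 C. HepG2-CYP2B6-hCAR cells got compounds at 15 concentrations with PK11195 at 0.75 uM final.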

The target in experiment [13] is Thyrotropin receptor (Homo sapiens) (UniProt P16473). Briefly: qHTS assay to identify small molecule agonists of the thyroid stimulating hormone receptor (TSHR) signaling pathway (AID 1224843; calls by dose curve; note: nearly all actives have a fitted effect of over 45% in size). Put shortly: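 TSHR-expressing HEK293 cells (800 per well) were exposed to compounds for 30 min at room temperature. cAMP was then detected by HTRF competition with cAMP-d2 and anti-cAMP cryptate, read after 1 h at room temperature. Fifteen concentrations, triplicate.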
Sequence of Thyrotropin receptor (Homo sapiens) (P16473 whole entry, looked up): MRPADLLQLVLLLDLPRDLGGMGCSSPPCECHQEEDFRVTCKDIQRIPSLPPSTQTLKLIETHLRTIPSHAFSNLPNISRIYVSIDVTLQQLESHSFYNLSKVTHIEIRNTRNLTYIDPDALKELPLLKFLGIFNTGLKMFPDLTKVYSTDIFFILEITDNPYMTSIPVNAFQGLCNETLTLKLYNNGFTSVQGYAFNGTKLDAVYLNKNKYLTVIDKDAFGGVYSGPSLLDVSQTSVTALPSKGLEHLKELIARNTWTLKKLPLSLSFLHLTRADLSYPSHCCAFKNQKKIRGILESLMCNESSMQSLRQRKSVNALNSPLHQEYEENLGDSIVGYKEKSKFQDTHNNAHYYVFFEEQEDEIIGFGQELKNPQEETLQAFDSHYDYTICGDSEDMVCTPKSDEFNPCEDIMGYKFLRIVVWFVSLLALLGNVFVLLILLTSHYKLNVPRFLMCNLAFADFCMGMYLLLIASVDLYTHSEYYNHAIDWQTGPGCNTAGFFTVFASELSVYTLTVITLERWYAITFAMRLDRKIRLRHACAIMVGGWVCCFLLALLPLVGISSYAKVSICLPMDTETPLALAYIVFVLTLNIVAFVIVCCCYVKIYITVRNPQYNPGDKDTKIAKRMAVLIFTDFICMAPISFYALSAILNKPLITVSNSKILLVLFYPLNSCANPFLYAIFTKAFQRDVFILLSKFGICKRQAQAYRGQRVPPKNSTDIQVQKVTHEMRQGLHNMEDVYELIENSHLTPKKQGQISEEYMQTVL

A short description of experiment [14]: qHTS assay to identify small molecule agonists of H2AX (AID 1224845; active = well fitted activation curve with a large enough effect in the signal ratio in the repeat runs, not every such curve was filed as active; the % refers to the signal ratio). Put shortly:
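Wild-type CHO-K1 cells plated overnight, then exposed 3 hr at 37C to compounds at 15 concentrations (0.76% DMSO). Lysed, then HTRF anti-pH2AX(S139)-cryptate/anti-H2AX-d2 detection after 24 hr at room temperature; emissions 665 and 620 nm.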

Experiment [15] is described as follows: qHTS RealTime-Glo MT Cell Viability Assay in HepG2 cells - 24 hour (AID 1224867). Note: nearly all actives have a fitted effect of over 50% in size. The method in brief:
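Tox21 10K library screened in qHTS format on HepG2 cells carrying RealTime-Glo reagents. Compounds were added after a 5 h preincubation, and the luminescent signal from continuous culture was measured repeatedly during 40 h treatment.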

Experiment [16] in a line: A CellTox Green Cytotoxicity Assay to monitor cytotoxicity in HEK293 cells - 0 hour (AID 1224869). Note: nearly all actives have a fitted effect of over 50% in size. The method in brief: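 Nonlytic real-time cytotoxicity: HEK293 + CellTox Green reagent plated, 5 h preincubation, pintool compound addition (23 nL in DMSO), 37 C for 40 h, fluorescence measured at successive time points.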
Experiment [17] concerns the target Nuclear receptor subfamily 1 group I member 3 (Homo sapiens) (UniProt Q14994). Briefly: qHTS assay to identify small molecule agonists of the constitutive androstane receptor (CAR) signaling pathway (AID 1224839).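 For activation: HepG2 cells stably carrying human CAR and a CYP2B6 luciferase reporter.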 Note: nearly all actives have a fitted effect of over 15% in size. Note: potency is the fitted concentration of half-maximal effect. The method in brief: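 Luminescent ONE-Glo read-out after 24 hr, 37 C exposure of double-stable HepG2-CYP2B6-hCAR reporter cells to a 15-point compound series, in the presence of 0.75 uM PK11195 (final).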

The nature of experiment [18]: qHTS RealTime-Glo MT Cell Viability Assay in HEK293 cells - 32 hour (AID 1224868). Note: nearly all actives have a fitted effect of over 50% in size. Note: potency is the fitted concentration of half-maximal effect. Put shortly:
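Luminescence generated by NanoLuc from substrate produced by living HEK293 cells served as the viability signal. Each value reflects the reading at its stated time point during continuous 40 h compound exposure at 37 C.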

Experiment [19] is described as follows: qHTS assay to identify small molecule antagonists of the estrogen related receptor (ERR) signaling pathway from Tox21 library (AID 1224848). Note: nearly all actives have a fitted effect of over 50% in size. Note: potency is the fitted concentration of half-maximal effect. Put shortly: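 Cells: ERR line, 2,000/well; 6 h preincubation 37 C/5% CO2. Cpd in DMSO via pin tool; 18 h, 37 C. ONE-Glo, 30 min RT, luminescence.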

Values without a mark were called inactive. Inconclusive results are not listed. Active and inactive are the calls of the source. Unless noted, calls come from the whole dose curve; as a rule, active = well fitted curve in the direction sought with a large enough effect in the repeat runs; inconclusive = weak or mixed curves; inactive = no such curve, though single readings can be large; an effect the other way counts as inactive or inconclusive.
% is set by controls: 0 for no effect and ±100 for the full control effect.

Sequence of Luciferin 4-monooxygenase (Photinus pyralis) (P08659 whole entry, looked up): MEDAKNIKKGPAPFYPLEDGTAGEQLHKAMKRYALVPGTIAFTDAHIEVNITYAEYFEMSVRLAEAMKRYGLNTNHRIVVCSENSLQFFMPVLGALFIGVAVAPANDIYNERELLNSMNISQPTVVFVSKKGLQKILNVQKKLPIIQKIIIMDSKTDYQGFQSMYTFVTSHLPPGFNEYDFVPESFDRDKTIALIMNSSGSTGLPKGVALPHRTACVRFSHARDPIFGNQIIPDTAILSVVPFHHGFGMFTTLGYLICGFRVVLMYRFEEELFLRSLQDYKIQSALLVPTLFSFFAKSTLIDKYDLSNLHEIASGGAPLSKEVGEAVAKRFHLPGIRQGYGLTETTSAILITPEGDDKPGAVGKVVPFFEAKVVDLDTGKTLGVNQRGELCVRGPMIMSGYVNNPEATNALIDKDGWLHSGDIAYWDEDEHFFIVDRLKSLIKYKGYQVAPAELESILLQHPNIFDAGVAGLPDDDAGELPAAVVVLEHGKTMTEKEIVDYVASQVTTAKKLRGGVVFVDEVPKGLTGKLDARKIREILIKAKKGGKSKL
Sequence of Nuclear receptor subfamily 1 group I member 3 (Homo sapiens) (Q14994 whole entry, looked up): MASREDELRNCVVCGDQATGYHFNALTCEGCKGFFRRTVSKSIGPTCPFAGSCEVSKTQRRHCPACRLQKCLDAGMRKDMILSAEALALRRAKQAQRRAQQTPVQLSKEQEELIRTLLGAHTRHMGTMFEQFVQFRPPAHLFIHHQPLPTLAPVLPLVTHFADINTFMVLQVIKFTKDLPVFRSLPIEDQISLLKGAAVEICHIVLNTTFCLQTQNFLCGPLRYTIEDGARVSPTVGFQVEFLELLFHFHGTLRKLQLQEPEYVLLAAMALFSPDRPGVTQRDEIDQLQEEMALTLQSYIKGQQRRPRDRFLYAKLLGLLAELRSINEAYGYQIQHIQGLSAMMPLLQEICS

As to `Cc1ccc2nc(N)[nH]c(=O)c2c1Sc1ccncc1`, the Potency result in experiment [1], in experiment [2], in experiment [3], in experiment [4], in experiment [5] and in experiment [6] was “inactive” each time. Besides, the Potency entry in experiment [7], in experiment [8] and in experiment [10] was “inactive” in each case. For the same molecule, the molecule was called inactive in experiment [9]. Besides, in experiment [11], the activity change, positive = activation was -24.3% [at 42.5 µM].

Turning to `O=P(O)(O)Oc1ccccc1`, the Potency entry in experiment [1], in experiment [2], in experiment [12], in experiment [3], in experiment [13] and in experiment [8] was “inactive” throughout. The Potency result in experiment [14], in experiment [10], in [15] and in [16] was “inactive” throughout. In experiment [9], the molecule was called inactive.

For the molecule `COC(CC(C)CCCC(C)(C)O)OC` (stereo not drawn), the Potency entry in experiment [1], in [2], in experiment [3], in experiment [4], in experiment [17] and in experiment [5] was “inactive” throughout. Moreover, the Potency result in experiment [13], in [8], in experiment [14], in [10], in experiment [15] and in experiment [18] was “inactive” each time. For the same molecule, in experiment [16], the Potency entry is “inactive”. Further, the call in experiment [9] was inactive.

For the molecule `CNCc1ccc(NC(=O)c2c[nH]c3c2C(=O)CCC3)cc1`, the Potency result in experiment [1], in experiment [2], in experiment [12], in experiment [4], in experiment [5] and in experiment [6] was “inactive” each time. Moreover, the Potency result in [7], in [13], in experiment [8], in experiment [14], in [10] and in [19] was “inactive” in each case. Further, the Potency result in experiment [15] and in experiment [16] was “inactive” in each case. Moreover, in experiment [17], the Potency is 1.72 µM (active). In addition, the call in [9] was inactive. The activity change, positive = activation in experiment [11] was -17.3%.

On to `O=C(O)/C=C/c1ccc(O)c(O)c1`, for which the Potency entry in experiment [1], in experiment [2], in experiment [3], in experiment [4], in experiment [17] and in [5] was “inactive” throughout. For the same molecule, the Potency result in experiment [13], in experiment [8], in experiment [10], in experiment [15] and in experiment [18] was “inactive” in each case.

For the molecule `OCC(CO)n1cnc(-c2ccc(F)cc2)c1-c1ccnc(Oc2ccccc2)n1`, the Potency result in experiment [1], in experiment [2], in [3], in experiment [4], in experiment [17] and in experiment [5] was “inactive” each time. In addition, the Potency entry in [7], in [13], in experiment [8], in experiment [10], in experiment [15] and in [18] was “inactive” each time. The Potency result in [16] was “inactive”. For the same molecule, the outcome in experiment [9] was inactive. Further, the Potency in [19] is 27.3 µM (active). Also, the activity change, positive = activation in experiment [11] is -29%.

As to `CCOC(=O)c1c(N)sc2c1CCN(Cc1ccccc1)C2`, the Potency entry in experiment [1], in experiment [2], in experiment [3], in experiment [4], in experiment [17] and in experiment [13] was “inactive” throughout. In addition, the Potency entry in experiment [8], in [14], in experiment [10], in experiment [15] and in experiment [16] was “inactive” in each case. The molecule was classed as inactive in [9]. For the same molecule, the Potency in experiment [18] was 21.3 µM (active).

Take `CC(CO)(CO)C(=O)O`: the Potency result in experiment [1], in experiment [2], in experiment [3], in experiment [4], in experiment [17] and in experiment [6] was “inactive” in each case. In addition, the Potency entry in [7], in experiment [14], in [10], in [19], in experiment [15] and in experiment [18] was “inactive” each time. The Potency entry in experiment [16] was “inactive”. For the same molecule, in experiment [9], the call was inactive. Further, the activity change, positive = activation in [11] is -0.0649%.

For the origin of these results see PubChem BioAssay (Tox21).
